Hits are enriched below; roughly 21% of the tested compounds scored in any of these assays.
Pf growth 96h: inhibits malaria parasite growth, 96 h; P. falciparum luciferase reporter growth, 96 h; Potency, µM (series often up to 28.7 µM), for the others: at the highest dose activity change, negative = inhibition, hits mostly inhibitors; 320,000 tested, 6.9% active; AID 504834; note: potency is the fitted concentration of half-maximal effect; % is set by controls: 0 for no effect and ±100 for the full control effect
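Infected RBCs, 2% Hct / 0.05% parasitemia final; luciferase-reporter P. falciparum; cpd 96 h, 37 C, 5% CO2; luciferase detection reagent; luminescence.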
Pf growth 48h: P. falciparum growth inhibition at 48 hours (one generation); P. falciparum luciferase growth in erythrocytes, 48 h; Potency, µM (doses to about 28.7 µM), for the others: at the top dose activity change, negative = inhibition, usual class: inhibitors; 310,000 tested, 5.9% active; note: potency is the fitted concentration of half-maximal effect; % is set by controls: 0 for no effect and ±100 for the full control effect
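In quantitative HTS format, infected erythrocytes bearing luciferase-reporter parasites were treated for a single generation at 37 C. Luminescence after adding detection reagent served as the growth measure.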
Giardia FBPA inh: blocks Giardia fructose-bisphosphate aldolase activity; purified Giardia FBPA; 290,000 tested, 0.71% active; Potency, µM (highest dose often 59.6 µM), for the others: at the highest dose activity, negative = inhibition, usual class: inhibitors; note: potency is the fitted concentration of half-maximal effect; % is set by controls: 0 for no effect and ±100 for the full control effect; nearly all actives have a fitted effect of over 55% in size
Target sequence (A8B2U2 whole entry, looked up): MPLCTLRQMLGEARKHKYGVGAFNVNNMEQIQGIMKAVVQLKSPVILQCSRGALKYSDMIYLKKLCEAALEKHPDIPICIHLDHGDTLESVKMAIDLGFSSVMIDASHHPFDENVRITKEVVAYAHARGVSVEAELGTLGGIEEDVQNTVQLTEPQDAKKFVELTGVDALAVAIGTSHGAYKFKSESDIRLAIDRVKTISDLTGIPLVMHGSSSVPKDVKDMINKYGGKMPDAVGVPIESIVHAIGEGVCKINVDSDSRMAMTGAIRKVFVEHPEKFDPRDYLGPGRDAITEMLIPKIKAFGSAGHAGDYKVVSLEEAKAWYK
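40 nM FBPA preincubated 10 min at RT with compound (up to 57.5 uM final), then substrate plus GAPDH/TPI/NAD/arsenate coupling and diaphorase/resazurin added. Fluorescence read after 20 min at RT, 525/598 nm.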
Cycloheximide cs: counter-screen hit for Shiga toxin inhibitors, cycloheximide | cell reporter, cycloheximide protein synthesis inhibition counterscreen | max response, % | 300,000 tested, 12% active; in the data active = max response mostly above about 13%, no sharp cut-off; inactive = mostly below about 14%; note: read at 38.3 µM for the half of the compounds with a filed dose; 0% is about no effect
Shiga toxin inh: Shiga toxin inhibition | Vero cells, Shiga toxin protein synthesis inhibition reporter | inhibition, % at 38.7 µM | 290,000 tested, 9.2% active | AID 2315; in the data active = inhibition mostly above about 28%, no sharp cut-off; inactive = mostly below about 43%; note: 0% is about no effect
NS1 inh: influenza NS1 inhibition | Potency, µM (highest dose often 46.1 µM), inactives show at the highest dose activity, positive = more growth | 270,000 tested, 0.4% active | AID 2326; calls by dose curve; note: potency is the fitted concentration of half-maximal effect; actives are rising curves; nearly all actives have a fitted effect of over 50% in size
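OD600 was taken as the measure of yeast growth restored by compound in an NS1-expressing S. cerevisiae strain. Cells had been washed out of glucose medium and diluted 1:100 into galactose -URA medium, pH 6.0.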
Starred values were filed as active, the others as inactive; i = inactive; ? = inconclusive; . = not tested or not shown. Unless noted, calls come from the whole dose curve; as a rule, active = well fitted curve in the direction sought with a large enough effect; inconclusive = small, poorly fitted or top-dose-only effect, or another doubt; inactive = no such curve, though single readings can be large; an effect the other way counts as inactive or inconclusive.

SMILES	Pf growth 96h	Pf growth 48h	Giardia FBPA inh	Cycloheximide cs	Shiga toxin inh	NS1 inh
C/C=C(\C)C(=O)OC1c2c(ccc3ccc(=O)oc23)OC(C)(C)C1OC(C)=O (configuration not stated)	?	8.3µM*	0%	-2	-2	-3%
O=C1CCCC2=C1C(c1ccsc1)CC(=O)N2c1ccccc1F (configuration not stated)	?	10%	3%	-3	-3	.
Cc1cc(C)c(C)c(S(=O)(=O)NCC(=O)Nc2ccccc2F)c1C	9%	-14%	-1%	-2	2	-23%
Cc1cc(C)c(S(=O)(=O)N2CCN(C(=O)CN3C(=O)NC4(CCCC4)C3=O)CC2)c(C)c1	4%	-8%	.	-1	12	-8%
Cc1cccc(N2CCN(C(=O)CCNS(=O)(=O)c3ccc4c(c3)oc(=O)n4C)CC2)c1C	1.3µM*	?	0%	8	1	0%
S=C(Nc1ccc(Br)cc1)N1CCCC1	81%	47%	-1%	27*	24	19%
O=C(O)CCCC(=O)Nc1ccc(N2CCCC2)cc1	31%	77%	-15%	-1	-7	-4%
Cc1ccc(C(=O)CCNc2ccc(Cl)cc2)o1	10µM*	.	9%	17*	31	-13%
COc1ccc(C)cc1NC(=O)CCC(=O)Nc1ccc2nc(N3CCN(C)CC3)cc(C)c2c1	39%	?	4%	-2	-3	-6%
CSc1cccc(NC(=O)COC(=O)C2CCN(S(=O)(=O)c3ccccc3)CC2)c1	-2%	4%	.	.	.	.
CCc1nc(Sc2nnnn2-c2ccccc2)c2c3c(sc2n1)CCCC3	?	12µM*	7%	1	-6	10%
COc1ccnc(Oc2ccc(Cl)cc2)c1C#N	71%	i	1%	16	51	.
COc1cccc(NC(=O)CN2CCSc3ccccc32)c1	52%	30%	-9%	7	0	.
CCOC(=O)N1CCN(C(=O)CSc2ccc3nnc(CCNC(=O)c4ccccc4)n3n2)CC1	-4%	0%	4%	-9	16	.
CCOC(=O)C1=C(c2ccccc2)NC(=O)NC1c1cc(Cl)c(O)c(OC)c1 (configuration not stated)	2%	-7%	-8%	20	8	.
COc1ccccc1-c1cnn2c(NCc3ccccc3)cc(C)nc12	?	-10%	10%	12	34	-4%
CN(C)c1cccc2c1c(NC(=O)Nc1ccccc1)nn2C	9.3µM*	?	?	-1	1	0%
Cc1ccsc1/C=N/N1CCN(c2ccccn2)CC1	43%	96%	3%	31*	55*	-37%
O=C(CCS(=O)(=O)c1ccccc1)Nc1nc2cc3c(cc2s1)OCCO3	5.2µM*	-36%	5%	45*	90*	2%
Cc1ccc(N/C=C(\[N+](=O)[O-])S(=O)(=O)c2ccccc2)cc1	14%	9%	-3%	1	-2	.
COc1ccc(NC(=O)Cn2c(=O)oc3cc(Cl)ccc32)c(OC)c1	?	-5%	1%	10	-8	-1%
C[C@@H](N)/C(N)=N/O	.	.	.	.	.	6%
CC(=O)NC(c1ccco1)c1ccc2cccnc2c1O (configuration not stated)	7%	10µM*	?	-5	7	-78%
N#C/C(=C\C1CC=CCC1)c1nc2ccccc2[nH]1 (configuration not stated)	.	8.3µM*	-11%	27*	48	-83%
Cn1cc([N+](=O)[O-])c(C(=O)Nc2nccs2)n1	-1%	12%	-3%	30*	40	-1%
SMILES	Pf growth 96h	Pf growth 48h	Giardia FBPA inh	Cycloheximide cs	Shiga toxin inh	NS1 inh
COc1ccc2nc(C)cc(Nc3ccc(N4CCOCC4)cc3)c2c1	3%	2.9µM*	-9%	-1	-13	-23%
Cc1occc1C(=O)N1CCN(c2ccc(Cl)cc2)CC1	4.7µM*	15%	.	-1	-25	-20%
Cc1ccc2c(c1N)C(=O)c1ccccc1C2=O	159%	80%	.	.	.	.
O=C(Nc1cccnc1)OC1CCCCC1	42%	75%	4%	19*	36	.
COc1cc2c(cc1OC)CN(S(=O)(=O)/C=C/c1ccccc1)CC2	-19%	?	4%	-1	-8	-3%
CCOC(=O)c1c(-c2ccc(C)o2)csc1NC(=O)CSc1nncs1	31%	10µM*	-19%	2	-13	-51%

Source: PubChem (National Center for Advancing Translational Sciences (NCATS))
